# In ChEMBL document CHEMBL3433997, “St. Jude Leishmania screening dataset” (2016):
# Experiments:
# Type in all cases: functional
# [1] = biological target: Solute carrier family 2, facilitated glucose transporter member 1 (Homo sapiens) (UniProt P11166); experiment: ST_JUDE_LEISH: Cytotoxicity at 2uM final concentration against transgenic Leishmania Mexicana promastigotes LmGLUT1 that are glucose transport deficient and complemented with the human glucose transporter GLUT1. Activity is measured by DNA content using SYBR green in vitro
# Chain of Solute carrier family 2, facilitated glucose transporter member 1 (Homo sapiens) (P11166 whole entry): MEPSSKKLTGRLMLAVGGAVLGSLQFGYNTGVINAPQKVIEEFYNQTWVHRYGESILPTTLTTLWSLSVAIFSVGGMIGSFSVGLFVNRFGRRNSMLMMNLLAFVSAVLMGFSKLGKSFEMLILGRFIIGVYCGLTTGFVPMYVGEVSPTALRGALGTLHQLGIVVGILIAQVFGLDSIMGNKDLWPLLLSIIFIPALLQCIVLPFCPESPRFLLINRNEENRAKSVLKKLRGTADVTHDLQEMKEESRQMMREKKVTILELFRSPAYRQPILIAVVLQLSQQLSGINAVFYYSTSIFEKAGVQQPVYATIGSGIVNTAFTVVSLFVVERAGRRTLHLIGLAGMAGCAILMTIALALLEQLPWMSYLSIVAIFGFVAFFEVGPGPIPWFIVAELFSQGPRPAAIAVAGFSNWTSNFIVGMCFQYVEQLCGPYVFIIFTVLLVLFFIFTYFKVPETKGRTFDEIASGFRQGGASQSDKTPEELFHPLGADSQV
# [2] = biological target: Hexose transporter 1 (Plasmodium falciparum) (UniProt O97467); experiment: ST_JUDE_LEISH: Cytotoxicity at 2uM final concentration against transgenic Leishmania Mexicana promastigotes LmPfHT that are glucose transport deficient and complemented with the Plasmodium falciparum hexose transporter. Activity is measured by DNA content using SYBR green in vitro
# [3] = biological target: Glucose transporter (Leishmania mexicana) (UniProt O61059); experiment: ST_JUDE_LEISH: Cytotoxicity at 2uM final concentration against transgenic Leishmania Mexicana promastigotes LmGT2 that are glucose transport deficient and complemented with the L. Mexicana glucose transporter 2. Activity is measured by DNA content using SYBR green in vitro
SMILES,inhibition [1],inhibition [2],inhibition [3]
CCN(CCCN1CCCCC1)c1cc(C)nc(Nc2ccc(C)c(Cl)c2)n1,3.02%,2.33%,1.16%
Cc1cccn2c(=O)c3cc(C(=O)NC(C)c4ccccc4)c(=N)n(CCc4ccccc4)c3nc12 (configuration not stated),12.2%,16.8%,11.9%
Cc1ccc(Nc2ccnc3cc(-c4nccs4)ccc23)cc1C(O)c1ccccc1 (configuration not stated),3.59%,2.96%,3.72%
COc1ccc2nccc(CCC3(O)CCC(NCc4cc5c(cc4F)SCC(=O)N5)CC3)c2c1 (configuration not stated),0.25%,2.45%,-2.7%
COc1ccc(CNCc2ccccc2)cc1-c1cccc(S(=O)(=O)NCCN2CCCC2)c1,1.03%,1.05%,-3.15%
CN1CCN(Cc2ccc(OCc3cccc(COc4ccc(CN5CCN(C)CC5)cc4I)c3)c(I)c2)CC1,1.53%,0.72%,-0.68%
CCCCC(=O)Nc1ccc(Nc2nc(C)cc(N3CCCC3)n2)cc1,2.54%,3.88%,3.88%
O=C(NCCCCN1CCC(c2ccc3c(c2OCc2ccccn2)CCCC3)CC1)c1ccc(NC(=O)c2ccc(Cl)cc2)cc1,2.21%,0.31%,2.55%
Cc1nc(C)c(-c2ccc(C(=O)c3ccc(Cl)cc3)cc2)c(O)c1Cl,8.16%,10.4%,9.25%
Cn1cnc2c(Nc3ccncc3)nc(-c3ccc(OC(F)(F)F)cc3)nc21,2.51%,1.84%,2.19%
CC1(C)NC(N)=NC(=N)N1OCCCOc1c(Cl)cc(Cl)cc1Cl,-1.14%,0.14%,-2.41%
CCCC(C)c1cnc2nc(N)nc(N)c2c1C (configuration not stated),3.61%,4.91%,4.24%
O=C(Nc1cccc(CN2CCCN(Cc3cccc(Cl)c3)CC2)c1)c1ccc(-c2ccccc2)cc1,4.82%,4.23%,0.66%
CCOCc1cnc(C)nc1CNC(=O)c1c(C)[nH]c2ccc(C)cc12,0.96%,0.7%,1.12%
COc1ccc2c(=NN=Cc3cccnc3)cc(C)[nH]c2c1,1.93%,0.44%,1.52%
O=C(Nc1ccc(Cl)cc1)Nc1cccc(CCNCc2ccccc2)c1,0.95%,0.57%,1.38%
CCn1c(-c2nonc2N)nc2cnc(Oc3cccc(NC(=O)c4ccc(OCCCN5CCCCC5)cc4)c3)cc21,16.4%,25.8%,6.29%
Cc1cccc2nc(-c3ccc(-c4cccc(NC(=O)Nc5cccc(C#N)c5)c4)cc3)[nH]c12,0.79%,-0.19%,-1.23%
CN1CCC(C(=O)N(Cc2ccc(-c3ccc(CNCCc4ccc(S(C)(=O)=O)cc4)cn3)cc2)Cc2cccc(F)c2)CC1,1.69%,0.58%,0.97%
Cc1cccc(C)c1OC(=O)CSc1nnc(-c2ccccc2O)o1,1.32%,2.43%,1.28%
CC(C)CC(NC(=O)c1ccc(F)cc1)C(=O)N[C@H](/C=N/N1CCNC1=O)CC(C)C (some centres not stated),3.16%,4.41%,3.66%
Oc1ccc2c(c1CNC1CCCCC1)CCCC2,5.27%,3.89%,4.96%
CN1CCN(CCCN(Cc2cccc(-c3ccc(CNCc4ccc5c(c4)OCO5)cc3)c2)C(=O)Nc2ccccc2)CC1,1.77%,4.4%,1.33%
O=C(NCCCCCCNCc1ccc(-c2ccccc2)cc1)Nc1ccc(Cl)c(Cl)c1,1.38%,0.96%,2.28%
CCCC(C)NC(=O)[C@H](CC1CCCCC1)NC(=O)c1ccc(O)c(-c2cccc(C(F)(F)F)c2)c1 (some centres not stated),-1.37%,3.47%,0.42%

SMILES,inhibition [1],inhibition [2],inhibition [3]
CC(C)(C)c1ccc(CNC(=O)c2ccc(-c3nc4cc(C(C)(C)C)ccc4[nH]3)cc2)cc1,4.41%,4.23%,1.77%
Cc1c(CNCCCNc2nc3ccccc3[nH]2)sc(C(F)F)c1Br,3.07%,0.8%,1.17%
COc1cc(NC(=O)C(c2ccc(Cl)cc2)C(C)C)cc(OC)c1 (configuration not stated),2.88%,2.55%,1.33%
NC(=O)Nc1ccc2cn[nH]c2c1,-0.02%,0.57%,0.33%
Cc1cc(C(=O)NC2CCN(CC3(c4ccccc4)CCCCC3)CC2)on1,1.62%,0.59%,-0.45%
CC(C)C[C@H](NC(=O)c1ccc(F)cc1)C(=O)N[C@H](/C=N/NC(=O)c1ccccc1)CCc1ccccc1,4.79%,6.16%,3.91%
COc1cc2nc(SCC(C)C)n(CCCn3ccnc3)c(=N)c2cc1OC,3.51%,6.49%,3.6%
Cc1ccc(C(=O)Nc2ccc(Nc3ccnc4cc(-c5nccs5)ccc34)cc2O)cc1,6.24%,3.22%,1.89%
CC(C)(CNC(=O)C1CCN(CC2CCCCC2)CC1)c1nc(-c2ccc(Cl)c(O)c2)c(-c2ccncc2)[nH]1,1.84%,0.23%,2.71%
CC[C@H](C)CNC(=O)c1cccc(-c2cccc(CN3CCC(N4CCCC4)CC3)c2)n1,-2.59%,-0.05%,-0.2%
O=C(NC1CCN(c2ccnc(Nc3ccc(F)cc3)n2)C1)c1cc2ccccc2s1 (configuration not stated),0.69%,1.57%,1.27%
Cc1cc(N[C@@H](Cc2ccccc2)C(=O)NCCCOC(C)C)nc(NCCc2ccc(F)cc2)n1,5.75%,2.58%,0.38%
CC(NC(=O)NC1CCC(CCN2CCCc3ccccc32)CC1)c1cccc2ccccc12 (configuration not stated),0.93%,1.8%,-1.84%
O=C(Nc1cccc([N+](=O)[O-])c1)N(Cc1ccc(Cl)c(Cl)c1)C1CCNCC1,5.08%,3.21%,3.8%
Clc1ccccc1OCc1ccccn1,3.19%,2.07%,2.66%
CN1CCN(CC(=O)Nc2cccc(-c3cccc(-c4nc5cc(C(F)(F)F)ccc5[nH]4)c3)c2)CC1,3.23%,2.92%,3.87%
COc1ccc(C=Cc2cc(=N)c3ccccc3[nH]2)cc1Br,1.57%,2.29%,1.29%
Cc1cc(=NN=Cc2ccccc2)c2cc(F)ccc2[nH]1,4.17%,0.79%,6.79%
CC(CN(C)C)C(=O)Nc1cccc(-c2cccc(-c3nc4cc(F)ccc4[nH]3)c2)c1 (configuration not stated),-2.1%,-1.06%,-3.91%
CN1CC[C@@H](Oc2cc(C(=O)NCc3ccc(Cl)c(Cl)c3)ccc2C(F)(F)F)C1,-0.85%,-1.04%,0.48%
CCN(C(=O)CSc1cc(C)c2cc(C)cc(C)c2n1)C1CCS(=O)(=O)C1 (configuration not stated),0.63%,0.78%,-0.42%
CN1CCCC1CCNCc1cccc(-c2cnc(N3CCCC(C)(C)C3)nc2)c1 (configuration not stated),108%,103%,104%
COc1ccc2nccc([C@@H](O)CN3CCC(NC(=O)c4ccc(CN5CCN(c6cccc(C)c6)CC5C)cc4)CC3)c2c1 (some centres not stated),4.12%,1.46%,-3.5%
CC(C)(C)c1ccc(CN2CCC(CNC(=O)c3cc(-c4ccccc4F)cs3)C2)cc1 (configuration not stated),-1.08%,-2.3%,0.9%
O=C(Nc1ccc(-c2cccc(-c3nc4cc(C(F)(F)F)ccc4[nH]3)c2)cc1)c1ccoc1,4.69%,3.58%,3.22%

SMILES,inhibition [1],inhibition [2],inhibition [3]
Cc1cccc(C(=O)Nc2ccc(N3CCCN(Cc4cccc(O)c4)CC3)cc2)c1,5.01%,3.72%,2.78%
Cc1cc(OC(C)C(=O)N2CCc3ccccc32)ccc1Cl (configuration not stated),4.58%,3.8%,6.71%
CCOc1cc(Cc2cnc(N)nc2N)cc(OCC)c1O,1.1%,1.86%,-1.21%
CO[C@H](C)[C@H](NC(=O)[C@H](CC(C)C)[C@H](CCC(F)(F)F)N(O)C=O)C(=O)Nc1nccs1,4.95%,4.95%,3.68%
c1ccc2[nH]c(-c3ccc(-c4ccc(CNCC5CCCO5)cc4)s3)nc2c1 (configuration not stated),5.5%,4.61%,5.42%
CCC(=O)Nc1ccc(C(O)CN2CCC3(C=Cc4ccccc4O3)CC2)cc1 (configuration not stated),3.61%,2.65%,1.63%
O=C(/C=N/O)Nc1ccccc1[N+](=O)[O-],-1.31%,0.8%,0.39%
CCOC(=O)C1=C(C)NC2=C(C(=O)CC(C)(C)C2)C1c1ccc(Br)cc1 (configuration not stated),1.77%,0.63%,0.59%
Oc1ccc(CCCNc2nc(NCc3cccc4ccccc34)nc(N3CCNCC3)n2)cc1,-1.06%,0.53%,0.63%
CC(=O)Nc1ccc(Cl)c(Cl)c1,-0.84%,0.05%,-0.72%
CCOC(=O)c1ccc(NC(=O)N(Cc2ccc(-c3ccc(CN4CCNCC4)cc3)cc2)C2CCN(Cc3ccccc3)CC2)cc1,3.61%,2.86%,-1.08%
CC(C)NCc1ccc(-c2cccc(NC(=O)c3cccc(Cl)c3)c2)cc1,17.7%,12.9%,10.7%
CCCCNS(=O)(=O)c1ccc(NC(=O)c2cc([N+](=O)[O-])ccc2Cl)cc1,2.21%,0.49%,-1.07%
O=C1CCCN1CCCNCc1ccc(-c2ccc(-c3nc4cc(C(F)(F)F)ccc4[nH]3)s2)cc1,4.04%,1.98%,3.27%
Fc1ccc2c(NN=Cc3ccc(Cl)cc3)ccnc2c1,10.8%,10.9%,6.76%
Cc1cc(OCCCN2CCCCC2C)ccc1NC(=O)COc1ccc(Cl)cc1C(=O)c1cc(Cl)cc(C#N)c1 (configuration not stated),74.2%,78.3%,58%
Cc1ccccc1OCC(=O)Nc1ccc(-c2nc3cc4ccccc4cc3[nH]2)cc1,7.32%,3.71%,4.05%
O=C(Nc1ccc(Cn2nc(Cl)c(N3CCNCC3)cc2=O)cc1)Nc1ccc(-c2ccccc2)cc1,14%,9.91%,11.4%
CCOC(=O)c1cn(CC)c2cc(OCc3ccccc3)ccc2c1=O,0.45%,0.36%,4.59%
COc1cc(Nc2nc(N)c3cc(OC)c(OC)cc3n2)cc(OC)c1,6.58%,5.6%,3.12%
Cc1ccc(C(=O)NC2CC2)cc1-c1ccc2c(cnn2S(=O)(=O)c2ccc(F)cc2)c1,3.39%,3.78%,0.4%
O=C(NC1CCN(CCC(NC(=O)c2ccccc2)c2ccc(Cl)c(Cl)c2)CC1)c1ccc(Cl)cc1 (configuration not stated),3.39%,2.33%,1.88%
O=C(/C=C/c1ccc(Cl)c(Cl)c1)N1CCC(CNCc2cccc3cc[nH]c23)CC1,1.64%,0.75%,1.48%
O=C(/C=C/c1ccc(Cl)cc1)NCCCCCN1CCN(C(=O)C=Cc2ccc(Cl)c(Cl)c2)CC1,2.44%,0.82%,-2.29%
